PTHR1 ag – PTHR1 (human) receptor agonism; Q03431; HEK293 GP2 PTHR1 cells, GloSensor cAMP luminescence, 1 h; Potency, µM (titrated, usually from 115 µM), without a hit: top-dose activation, most hits filed as activators; hit rate 0.075% among 410,000; note: nearly all actives have a fitted effect of over 55% in size
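HEK-293-derived GP2 cells expressing PTHR1 and a GloSensor cAMP reporter, 3,000/well, plated overnight, given luciferin plus IBMX (each 0.5 mM as added) for 1 h at 37 °C, then compound for 1 h at 37 °C. Luminescence was read after 15 min at room temperature.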
ALOX12 inh – blocks human arachidonate 12S-lipoxygenase; Potency, µM (doses to about 108 µM), without a hit: at the highest dose activity change, negative = inhibition, usual class: inhibitors; P18054; hit rate 1.1% among 580,000; AID 1671190; purified 12hLO, xylenol orange hydroperoxide absorbance; note: % is set by controls: 0 for no effect and ±100 for the full control effect
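Hydroperoxide product was detected by ferrous iron/xylenol orange as the 573 to 405 nm absorbance ratio. Arachidonic acid at 40 uM (final) was turned over for 30 min at room temperature by 150 nM human 12hLO, pH 7.0 Hepes buffer, after 15 min compound preincubation.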
GLP-1R agonist – activates the human GLP-1 receptor. hit rate 0.007% among 380,000. HEK293 GLP-1R CRE-luciferase, luminescence, 4-6 h; cells express a hypersensitive GLP-1R form. AID 624172. Potency, µM (titrated, usually from 45.6 µM), for the others: top-dose activation, actives largely listed as activators. P43220; note: % of control where 0% means no effect
Glioma ERSR ind – ER stress response induction in glioma; U87-MG GRP78 promoter luciferase reporter, 16 h; Potency, µM, for inactives: at the highest dose activation, most hits filed as activators; hit rate 0.02% among 420,000; AID 602332; note: series mostly up to about 76 µM; % of control where 0% means no effect; nearly all actives have a fitted effect of over 35% in size
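Stably transfected U87-MG glioma cells carrying a GRP78-based luciferase sensor; 16 h compound incubation. Luminescence end-point read 10 min after Bright-Glo addition at room temperature.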
GLP-1R inv ag – GLP-1 receptor (human) inverse agonism; HEK293 GLP-1R CRE-luciferase, luminescence, 24 h; GLP-1R form is constitutively active; hit rate 1.6% among 410,000; Potency, µM (titrated, usually from 38.3 µM), for the others: at the highest dose activity change, negative = inhibition, hits mostly inhibitors; P43220; note: % is set by controls: 0 for no effect and ±100 for the full control effect; nearly all actives have a fitted effect of over 55% in size
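Inverse agonists were sought by their lowering of basal cAMP reporter luciferase output in HEK293 cells stably carrying constitutively active human GLP-1R, after 24 h compound treatment.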
GLS inhibitor – inhibitors of human glutaminase (GLS); GLS enzymatic activity, qHTS titration; hit rate 0.21% among 410,000; Potency, µM (doses to about 45.5 µM), for the others: at the highest dose activity change, negative = inhibition, most hits filed as inhibitors; AID 624170; note: % is set by controls: 0 for no effect and ±100 for the full control effect
Target sequence (O94925 whole entry, looked up): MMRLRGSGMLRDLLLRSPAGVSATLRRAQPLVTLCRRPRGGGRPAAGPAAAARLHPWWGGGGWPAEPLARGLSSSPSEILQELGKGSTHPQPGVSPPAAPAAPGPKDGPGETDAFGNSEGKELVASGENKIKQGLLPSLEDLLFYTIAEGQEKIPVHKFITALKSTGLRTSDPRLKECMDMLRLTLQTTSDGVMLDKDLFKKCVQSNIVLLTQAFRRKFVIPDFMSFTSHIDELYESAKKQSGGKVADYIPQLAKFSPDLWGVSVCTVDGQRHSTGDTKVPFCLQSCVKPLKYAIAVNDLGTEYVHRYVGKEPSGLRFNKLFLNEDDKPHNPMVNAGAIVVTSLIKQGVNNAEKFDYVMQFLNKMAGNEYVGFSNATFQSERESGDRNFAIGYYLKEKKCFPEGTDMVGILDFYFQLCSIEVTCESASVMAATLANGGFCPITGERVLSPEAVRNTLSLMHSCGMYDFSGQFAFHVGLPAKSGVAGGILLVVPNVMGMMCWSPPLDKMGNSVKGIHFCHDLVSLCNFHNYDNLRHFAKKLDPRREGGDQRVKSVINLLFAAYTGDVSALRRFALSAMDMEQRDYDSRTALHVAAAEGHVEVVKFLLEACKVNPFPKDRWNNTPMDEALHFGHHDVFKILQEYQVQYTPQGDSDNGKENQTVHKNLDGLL
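Coupled fluorescence readout: glutamate oxidase/HRP/Amplex Red detect glutamate formed by hKGA from L-glutamine (1 mM solution added). Buffer 45 mM KH2PO4 pH 8.2, 0.02% Tween-20; reads at t0 and 30 min RT.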
Active calls of the source: *; i = inactive; ? = inconclusive; · = no result given; ! = not active in a repeat; [ ] = another dose, or the depositor's remark. An excerpt weighted towards active compounds, which were near 2.3% of everything screened. Calls come from the whole dose curve; as a rule, active = well fitted curve in the direction sought with a large enough effect; inconclusive = small, poorly fitted or top-dose-only effect, or another doubt; inactive = no such curve, though single readings can be large; an effect the other way counts as inactive or inconclusive. Potency is the fitted concentration of half-maximal effect.

SMILES	PTHR1 ag	ALOX12 inh	GLP-1R agonist	Glioma ERSR ind	GLP-1R inv ag	GLS inhibitor
COc1ccc(C(=O)C/C(=C\C(=O)c2ccc(C)cc2)c2ccccc2)cc1	i	1%	0%	-2%	4.5µM*	-10%
O=[S+]([O-])(NCC1CN(Cc2ccc(O)cc2)CC12CN(c1ccccc1)C2)c1ccccc1 (configuration not stated)	·	0%	·	·	·	·
Cc1oc(-c2nc(C#N)c(NCc3cccnc3)o2)cc1S(=O)(=O)N1CCCCCC1	·	48%	·	·	·	·
CCOC(=O)c1c(C)n(-c2ccc(C)cc2)c2ccc(OCC(O)CN3CCN(C)CC3)cc12 (configuration not stated)	-14%	?	17%	-3%	5µM*	-3%
Cc1c2ccccc2cc[n+]1CCCS(=O)(=O)[O-]	-19%	-5%	8%	0%	2%	-1%
CCCCCC(C)NCc1sccc1C (configuration not stated)	·	0.45µM*	·	·	·	·
O=S(=O)(c1cccc(F)c1)N1CCc2sccc2C1c1ccc(OC(F)(F)F)cc1 (configuration not stated)	i	180%	-1%	-3%	7.9µM*	-6%
O=C(CSc1nnc(-c2ccncc2)n1C1CC1)c1cc2ccccc2o1	·	-16%	·	·	·	·
COc1ccc(C(=O)N(Cc2ccc(N(C)C)cc2)Cc2ccco2)cc1Cl	-24%	0%	·	·	?	1%
Cc1ccc(C(=O)N2CCN(c3ccc(NC(=O)c4ccc(Br)o4)cc3)CC2)cc1	-89%[57.5 µM]	0%	-7%	-7%	15%	37%
COc1ccc(CNC(=S)N/N=C(/C)c2ccccc2)cc1	-15%	?	19%	5%	?	3%
CC(=O)N(C(C)=O)c1nc(-c2ccccc2)cn1/N=C/c1ccccc1	-20%	0%	1%	-7%	7.9µM*	-13%
COc1ccc(C(=O)c2nc3c(n2O)CCCCC3)cc1	i	?	-11%	0%	-13%	9%
c1ccc2nc(N3CCCC3)c(N3CCCC3)nc2c1	i	0%	6%	-5%	1.8µM*	18%
CC(C)CCNC(=O)C(c1ccc(O)cc1)N(Cc1cccs1)C(=O)C1COc2ccccc2O1 (configuration not stated)	-17%	-35%	-21%	-8%	11µM*	0%
CC1c2cc3c(cc2CCN1C(=O)c1ccc(Cl)cc1)OCCCO3 (configuration not stated)	-3%	11%	13%	-4%	?	1%
CCc1nncn1C1CCN(S(=O)(=O)c2cccc(OC)c2)CC1	·	79µM*	·	·	·	·
Cc1ccc(NC(=O)c2nc(S(C)(=O)=O)ncc2N(Cc2ccco2)Cc2ccccc2F)c(C)c1	-11%	-14%	·	-2%	5%	-5%
Clc1ccc(-c2cnc3n2C[C@H](CNCc2ccc4c(c2)OCO4)OC3)cc1	·	40µM*	·	·	·	·
Cc1cccc(/C=C/c2onc(C)c2S(=O)(=O)N2CCC(C(=O)N3CCC(C)CC3)CC2)c1	-1%	?	1%	-3%	2.8µM*!	9%
CCc1cccc(-n2nnc(-c3nsc(NC(=O)c4cccc(F)c4)n3)c2C)c1	·	1%	·	·	·	·
COc1ccc(C(C(=O)NC(C)(C)C)n2c(=O)c(-c3ccco3)nc3ccccc32)cc1 (configuration not stated)	-12%	25µM*	·	·	-24%	·
O=C(CNc1ccc(OC(F)(F)F)cc1)N1CCNC1=O	·	17%	·	·	·	·
CCN1C(=O)[C@H]2[C@@H](c3ccc(OC)cc3)N[C@]3(CCCN(Cc4ccc(C(F)(F)F)cc4)C3=O)[C@H]2C1=O	-25%	32µM*	0%	-2%	0%	-5%
CC(C(=O)Nc1cc(Cl)cc(Cl)c1)N1CCCC1 (configuration not stated)	i	·	13%	0%	13µM*	12%
SMILES	PTHR1 ag	ALOX12 inh	GLP-1R agonist	Glioma ERSR ind	GLP-1R inv ag	GLS inhibitor
COC(=O)CCN(Cc1cccc(C)c1)CC(C)C	·	-1%	·	·	·	·
COc1cc(/C=N/NS(=O)(=O)c2ccc3ccccc3c2)ccc1OCc1ccc(C(=O)O)cc1	-27%	-13%	-9%	-15%	2.5µM*	3%
CC(NC(=O)/C=C/c1cccnc1)c1ccc(C(F)(F)F)cc1 (configuration not stated)	·	1%	·	·	·	·
CCNC(=O)C1(C)CCN(Cc2cccc(Oc3ccccc3)c2)C1 (configuration not stated)	i	-24%	19%	1%	-5%	10%
Cc1cc(N/N=C/c2ccc(O)cc2)nc(NS(=O)(=O)c2ccccc2)n1	-21%	-34%	0%	-11%	3%	13µM*
O=C(NC1CCCC1)C(c1ccccc1F)N(C(=O)Cc1cccs1)c1ccc2c(c1)OCCO2 (configuration not stated)	-11%	-1%	4%	-3%	10µM*	-6%
CCC[C@@H](CN[C@@H](CNC)[C@H](C)CC)NCC1CCC(C(C)(C)C)CC1 (some centres not stated)	-4%	-8%	-14%	-13%	10µM*	1%
NC(=O)c1c(NC(=O)c2ccccc2Cl)sc2c1CCC2	-24%	28µM*	20%	3%	2%	8%
Cc1ccc(C(=O)NCCn2c(C)cc3ccccc32)cc1[N+](=O)[O-]	·	-4%	·	·	·	·
CC1CCN(C(=O)COC(=O)c2cc(Cl)c3c(c2)OCO3)CC1	-22%	0%	2%	5%	-4%	-1%
O=C1NC2=C(CCc3ccccc32)C(c2ccccc2)N1 (configuration not stated)	3%	?	2%	1%	1%	2%
COc1ccc(S(=O)(=O)N2CC(=O)Nc3ccccc32)cc1Cl	-2%	6.3µM*	1%	-2%	3%	-5%
Cc1nc2ccccc2c(C)c1CC(=O)NCC(C)C	·	-2%	·	·	·	·
O=C(O)c1cccc(-n2c(/C=C/c3ccccc3)nc3ccccc3c2=O)c1	-4%	?	-5%	-4%	-15%	-1%
CCOC(=O)C1=C(c2ccccc2)NC(=S)NC1c1cc([N+](=O)[O-])ccc1OC (configuration not stated)	i	40µM*	-12%	-4%	-16%	-1%
CCc1cccc(NC(=O)Cn2nc3c(cc2=O)CCCC3)c1	·	20%	·	·	·	·
Cc1nc2c3c(C)c(C)n(Cc4ccccc4)c3ncn2n1	·	0%	·	·	·	·
Cc1cccc(NCc2ccc(O)c3ncccc23)c1C	-9%	5.6µM*	-1%	-2%	-29%	-24%

Screening data: PubChem BioAssay, National Center for Advancing Translational Sciences (NCATS)
